Measured values published in PubChem BioAssay (NCATS).
Records with an inconclusive call do not appear. Values without a mark were called inactive. The source made the active and inactive calls. Calls follow the shape of the dose curve; as a rule, active = well fitted inhibition curve with a large enough effect; inconclusive = small, poorly fitted or top-dose-only effect; inactive = flat fitted curve, though single readings scatter.

Test system: Zika virus NS2B-NS3 protease
Assay: Primary screen GU AMC qHTS for Zika virus inhibitors (AID 1347154); also: nearly all actives have a fitted effect of over 70% in size;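 as to activity change, negative = inhibition: 0% = no-inhibitor control and -100% = no-enzyme control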
Conditions: Zika NS2B-NS3 unlinked protease, AMC fluorogenic substrate; series mostly up to 54.1 µM; activity change, negative = inhibition: at the top concentration
Procedure, shortened: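 Fluorogenic AMC-substrate cleavage by noncovalent NS2B-NS3 protease complex (25 nM, pH 8.0 Tris buffer with Tween 20) followed for 15 minutes at room temperature (~20% conversion). Percent inhibition from ex340/em450 signal change, fitted by 4-parameter Hill equation.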
Potency is read from the fitted curve at half-maximal effect.

| SMILES | activity change, negative = inhibition | Potency |
| --- | --- | --- |
| C#C[C@]1(O)C=C[C@H]2[C@@H]3CCC4=CC(=O)CC[C@@H]4[C@H]3CC[C@@]21CC | -1.67% |  |
| CC(C)(O)C(Cl)(Cl)Cl | 3.78% |  |
| C[N+]1(CCC(C(N)=O)(c2ccccc2)c2ccccc2)CCCCC1 | 4.21% |  |
| COP(=S)(OC)Oc1ccc(S(N)(=O)=O)cc1 | -0.0379% |  |
| CC(Cc1ccccc1)NCc1ccccc1Cl (centres undefined) | -11% |  |
| CNC(C)Cc1ccccc1OC (centres undefined) | 4.3% |  |
| CCCCCCCCCCCC[N+](C)(C)CCOc1ccccc1 | -18.3% |  |
| CC#C[C@]1(O)CC[C@H]2[C@@H]3C[C@H](C)C4=CC(=O)CC[C@]4(C)[C@H]3CC[C@@]21C | -8.72% |  |
| CC(C)C(Br)C(=O)NC(N)=O (centres undefined) | 3.59% |  |
| CCN1CCCC1CNC(=O)C(O)(c1ccccc1)c1ccccc1 (centres undefined) | -3.04% |  |
| CNC(C)Cc1ccc2c(c1)OCO2 (centres undefined) | -1.09% [at 104 µM] |  |
| CC(C)(C)OC(=O)c1ncn2c1[C@@H]1CCCN1C(=O)c1c(Br)cccc1-2 | 0.553% |  |
| CC(CC(C(N)=O)(c1ccccc1)c1ccccc1)N(C)C (centres undefined) | 4% |  |
| Nc1ccccc1C(=O)OCC(O)CO (centres undefined) |  | 16.1 µM (active) |
| CN1[C@@H]2CC[C@H]1CC(OC(=O)c1cc(Cl)cc(Cl)c1)C2 (some centres undefined) |  | inactive |
| CCN(CC)C(C)C(=O)c1ccccc1 (centres undefined) | -5.72% |  |
| O=C1NCN(c2ccccc2)C12CCN(CCCOc1ccc(F)cc1)CC2 |  | inactive |
| CCOC(=O)C(c1c(O)c2ccccc2oc1=O)c1c(O)c2ccccc2oc1=O | 4.75% |  |
| CN1CCC(N(Cc2ccccc2)c2ccccc2)CC1 | 0.0149% |  |
